BoNT-F LC inh: BoNT F light chain protease inhibition. Multiplex microsphere protease cleavage assay, flow cytometry. inhibition, % at 10 µM. 0.22% of 360,000 active; in the data active means inhibition above about 35%, passing the limit was not always enough; inconclusive means no clear call, values can overlap the other calls; further: plate controls were buffer without enzyme for full effect and enzyme alone for no effect
BoNT A protease: BoNT A light chain protease inhibition | multiplex microsphere protease substrate cleavage, flow cytometry | 0.17% of 360,000 active | inhibition, % at 10 µM; further: plate controls were buffer without enzyme for full effect and enzyme alone for no effect
Autofluor counter: flagged as autofluorescent in microsphere protease counterscreen; fluorescence intensity (no concentration beside the values); compound autofluorescence counterscreen, microsphere flow cytometry; stronger effect = higher value; AID 624483; 3.1% of 360,000 active; in the data active means fluorescence intensity above about 16000; inconclusive means no clear call, values can overlap the other calls
Anthrax LF prot: anthrax lethal factor protease inhibition. 0.12% of 360,000 active. inhibition, % at 10 µM. multiplex microsphere protease cleavage assay, LF. P15917; further: plate controls were buffer without enzyme for full effect and enzyme alone for no effect
Target sequence (P15917 whole entry, looked up): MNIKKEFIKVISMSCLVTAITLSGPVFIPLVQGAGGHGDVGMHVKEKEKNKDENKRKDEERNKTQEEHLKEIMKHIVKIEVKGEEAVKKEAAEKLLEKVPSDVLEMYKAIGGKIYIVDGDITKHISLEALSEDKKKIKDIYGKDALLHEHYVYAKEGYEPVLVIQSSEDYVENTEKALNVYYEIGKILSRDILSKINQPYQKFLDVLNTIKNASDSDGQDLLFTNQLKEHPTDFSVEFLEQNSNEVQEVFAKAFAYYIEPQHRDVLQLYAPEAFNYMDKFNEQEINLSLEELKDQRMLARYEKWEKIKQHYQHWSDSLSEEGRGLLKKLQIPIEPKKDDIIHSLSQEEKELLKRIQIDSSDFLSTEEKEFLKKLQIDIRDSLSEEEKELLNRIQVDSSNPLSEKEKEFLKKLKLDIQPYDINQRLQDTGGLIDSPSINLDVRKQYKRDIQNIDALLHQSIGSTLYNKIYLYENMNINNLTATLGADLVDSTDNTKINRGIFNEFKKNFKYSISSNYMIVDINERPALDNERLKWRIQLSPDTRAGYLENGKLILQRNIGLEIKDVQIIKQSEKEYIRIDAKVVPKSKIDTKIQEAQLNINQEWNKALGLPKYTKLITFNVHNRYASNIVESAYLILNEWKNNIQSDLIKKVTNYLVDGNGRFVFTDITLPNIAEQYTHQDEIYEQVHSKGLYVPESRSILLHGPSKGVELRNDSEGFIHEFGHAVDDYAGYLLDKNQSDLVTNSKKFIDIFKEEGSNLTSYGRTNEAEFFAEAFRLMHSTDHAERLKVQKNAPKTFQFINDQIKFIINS
BoNT-A LC CP1: inhibitors of Botulinum neurotoxin A light chain protease; shares compounds with BoNT-F LC inh; multiplex microsphere protease assay, flow cytometry; inhibition, % at 10 µM; 3% of 720 active; AID 602139; in the data active means inhibition above about 32%
BoNTF LC inh 1: blocks botulinum neurotoxin F light chain protease; shares compounds with BoNT-F LC inh; multiplex microsphere protease cleavage assay, flow cytometry; inhibition, % at 10 µM; 720 tested, under 10 active; call rule not given here
LF protease CP1: inhibitors of Bacillus anthracis lethal factor protease. shares compounds with BoNT-F LC inh. multiplex microsphere protease cleavage assay, LF. inhibition, % at 10 µM. 720 tested, under 10 active. AID 602142; call rule not given here
The depositor's hits bear a star; ? = inconclusive; . = no result given. Rows were chosen to be rich in hits. Some 3.5% of all compounds tested hit in one or more screens of this group. Unless noted, no stated cut-off is given here; in the data, active means inhibition above about 30%; inconclusive means no clear call, values can overlap the other calls; inactive means below that.

SMILES | BoNT-F LC inh | BoNT A protease | Autofluor counter | Anthrax LF prot | BoNT-A LC CP1 | BoNTF LC inh 1 | LF protease CP1
COc1cc(C(=O)NCc2ccc3[nH]c(C)cc3c2)cc(OC)c1OC | -70 | 53* | 2596 | -36 | 0 | -12 | -4
CCc1nc2ccc(C(=O)N3CCN(C(=O)c4ccco4)CC3)cn2c1N(CC)Cc1cccc(Br)c1 | -2 | 0 | 3820 | 3 | . | . | .
c1ccc(Cn2c(CN3CCCC3)nc3ccccc32)cc1 | 34 | 3 | 6747 | -2 | -1 | 0 | 2
COc1ccc(-c2nc(CSCC(=O)NC3CC3)c(C)o2)cc1OC | 2 | -1 | 5540 | -2 | . | . | .
Cc1ccc2cccc(OCc3ccc(Br)cc3)c2n1 | 39* | 0 | 3567 | -6 | 0 | -8 | 4
COc1ccccc1CNC(=O)CSc1nc(-c2ccccc2)cn1N | 4 | 0 | 3172 | -6 | . | . | .
CCSc1ncnc2c1sc1nc3c(cc12)COC(C)(C)C3 | 36* | 3 | 2577 | 2 | -1 | -8 | -4
CCCn1c(SCC(=O)c2c[nH]c3ccccc23)nnc1-c1ccncc1 | -24 | 53* | 4586 | 15 | 17 | -9 | 17
O=C(CSc1nnc(CNC(=O)c2ccco2)o1)Nc1nc2ccccc2s1 | 2 | 0 | 2083 | -1 | . | . | .
Cc1cc(C)n(C(=O)COc2c(C)cccc2C)n1 | 47* | 2 | 4333 | 2 | 0 | -2 | -1
CSc1nnc2c(n1)c(C)nn2-c1cccc(C)c1 | 10 | 69* | 6571 | 53* | 33* | 4 | 20
CCN(CC)S(=O)(=O)c1cccc(C(=O)Nc2cc(C)cc(C)c2)c1 | 17 | 1 | 3498 | 0 | . | . | .
CC(=O)Nc1ccc(NC(=O)c2sc(-c3ccccc3)nc2C)cc1 | 43* | -3 | 3706 | 22 | 1 | -2 | 0
COc1ccc(-c2c(C#N)c(N)nc3sc(C(=O)c4ccccc4)c(N)c23)cc1 | 7 | 44* | 2561 | 18 | 8 | -3 | 5
COC(=O)C(Cc1ccccc1)NC(=O)c1cccc(S(=O)(=O)N(C)C)c1 (stereo unspecified) | 37* | 7 | 4261 | -2 | 0 | -1 | -2
COc1ccc(C(=O)N2CCN(Cc3ccc(OC)c(OC)c3)CC2)cc1 | 44* | 4 | 3398 | 17 | 0 | 3 | -1
CCN(CC)C(=O)c1ccc(Cc2cn(C)c3ccccc23)nc1 | -2 | 0 | 3490 | -6 | . | . | .
COc1ccc(C(=O)CSc2nnc(CN3CCCC3)n2-c2ccc(F)cc2)c(OC)c1 | 39* | 4 | 2755 | -2 | -1 | -5 | 0
C[C@@H](CO)NC(=O)c1[nH]cnc1C(=O)Nc1cccc(Cl)c1 | -3 | 0 | 3705 | 1 | . | . | .
CN(C)S(=O)(=O)c1cccc(NC(=O)COc2ccccc2C(=O)NCc2ccccc2)c1 | 4 | 2 | ? | -1 | . | . | .
CC(C)(C)c1ccc(C(CC(=O)O)NC(=O)C23CC4CC(CC(C4)C2)C3)cc1 (stereo unspecified) | -12 | -4 | 3176 | -7 | . | . | .
CCOC(=O)[C@]12CCC=C1N(Cc1ccc(Cl)cc1Cl)C(=O)[C@H](CC(=O)NCc1cccs1)C2 | -6 | 0 | 4172 | -4 | . | . | .
Cc1cc(C)c2[nH]c(=O)c(C(c3nnnn3C(C)(C)C)N(Cc3ccco3)CC3CCCO3)cc2c1 (stereo unspecified) | 0 | 0 | 20853* | -3 | -1 | -7 | -3
Cc1ccc(N2CCCn3c2cc(C)c(C#N)c3=O)cc1Cl | 6 | 2 | 15477 | -6 | . | . | .
N#Cc1ccccc1NC(=O)C1CCCO1 (stereo unspecified) | 0 | 0 | 3789 | -4 | . | . | .
SMILES | BoNT-F LC inh | BoNT A protease | Autofluor counter | Anthrax LF prot | BoNT-A LC CP1 | BoNTF LC inh 1 | LF protease CP1
CN1CCc2c(sc3nc(SCC(N)=O)n(-c4ccc(Cl)cc4)c(=O)c23)C1 | -41 | 66* | 9910 | -6 | 4 | -7 | 1
CCCn1c(=O)c2c(nc3n2CCCN3Cc2ccccc2)n(C)c1=O | 41* | 0 | 2935 | -10 | -1 | -4 | -8
COc1ccc(-n2c(=S)[nH]c3cc(C(=O)NCc4ccco4)ccc3c2=O)cc1OC | ? | 0 | 4604 | 1 | . | . | .
CCCNC(=O)C1(C)CCCN(Cc2ccc3c(c2)OCO3)C1 (stereo unspecified) | 6 | 0 | 3823 | -6 | . | . | .
COC(=O)c1cc([N+](=O)[O-])c(-n2cncn2)c([N+](=O)[O-])c1 | 25 | 1 | 2583 | -4 | . | . | .
Cc1ccc(C(CC(=O)N2CCCCC2)c2ccccc2)c(O)c1C (stereo unspecified) | 128* | 10 | 6356 | 69* | -1 | -6 | 0
CCCCN(C(=O)COC(=O)c1sccc1C)c1c(N)n(CCC)c(=O)[nH]c1=O | 5 | 0 | 3503 | -3 | . | . | .
O=[N+]([O-])c1ccc(N(c2ccccc2)c2ccccc2)cc1 | 24 | 58* | 21531* | 47* | 21 | 10 | 16
CC(C)c1ccc([C@@H]2O[C@H](C)CC3=C2C(=O)OC(C)(C)O3)cc1 | 0 | 1 | 5346 | -1 | . | . | .
COc1ccc(N(CC(=O)N/N=C/c2ccc(-c3ccc([N+](=O)[O-])cc3)o2)S(=O)(=O)c2ccc(C)cc2)cc1 | 17 | 20 | 8056 | 22 | . | . | .
Clc1ccc(-c2nc(N3CCCCC3)nc3ccccc23)cc1 | 59* | 32* | 10695 | 16 | 11 | -1 | 2
N=c1n(CCO)c2ccccc2n1Cc1ccccc1Cl | 33 | 1 | 3346 | -2 | -2 | 0 | -1
CCCCC(=O)C1CCN(Cc2ccccc2)CC1 | 33 | 0 | 7263 | -2 | 1 | -5 | 0
O=c1[nH][nH]c2c1[C@H](c1ccc(F)cc1)O[C@H](CCc1ccccc1)C2 | -8 | -1 | 4554 | 1 | . | . | .
Cc1ccccc1OCC(=O)Nc1nnc(C2CCCCC2)s1 | 47* | -1 | 2965 | -2 | -1 | -3 | -2
Cc1occc1-c1nnc(SCC(=O)c2c[nH]c3ccccc23)n1C | 27 | 54* | 4371 | 45* | -1 | -8 | 3
CCOC(=O)CC1=C(C(=O)OCC)C2(C(=O)N1CC(=O)OC)C(C#N)=C(N)Oc1ccccc12 (stereo unspecified) | 4 | 0 | 11068 | -1 | . | . | .
CCOC(=O)c1c(NC(=S)N2CCOCC2)sc(C)c1C | 48* | 2 | 3766 | 5 | -3 | -6 | -3
COc1cccc(C2CC(c3ccccc3)=NN2S(=O)(=O)c2ccc(C)cc2)c1OC (stereo unspecified) | 55* | 39* | 32220* | 32* | 14 | -4 | -8
COc1ccc(Cn2cc(CN3CC(N4CCN(C)CC4)CS3(=O)=O)nn2)cc1 (stereo unspecified) | -8 | -1 | 4140 | -2 | . | . | .
CC1(C(=O)NS(=O)(=O)c2ccc(F)cc2F)CCN1C(=O)CCc1ccc(Cl)cc1Cl (stereo unspecified) | 5 | 0 | 3794 | 0 | . | . | .
COc1ccccc1Cc1c(C(C)(C)C)nc2ccc(C)cn12 | 4 | 2 | 5966 | -9 | . | . | .
Cc1cc2cc(CNC(=O)CCC(=O)O)ccc2n1C | -4 | -2 | 2670 | -1 | 0 | -1 | 1
O=C(Nc1ccc(CN2CCS(=O)(=O)CC2)cc1)c1ccc(C(F)(F)F)cc1 | -17 | 0 | 3484 | 30* | 0 | -8 | -4
CN(Cc1cnc2nc(N)nc(N)c2n1)c1ccc(C(=O)NC(CCC(=O)O)C(=O)O)c2ccccc12 (stereo unspecified) | -8 | 0 | 2946 | -2 | . | . | .
